As a reminder, the Inhibition is the relative decrease from the control value, in per cent.

Results on 24 compounds are retold here after ChEMBL document CHEMBL4296182, “CO-ADD screening of NIH NCI Diversity Set V”.

One test relates to Staphylococcus aureus. The test can be described thus: Antibacterial activity against Staphylococcus aureus MRSA ATCC 43300 (CO-ADD:GP_020); MIC in CAMBH media using NBS plates, by Resazurin F(560/590). The test is classed as functional. The note with it: Concentration 20 uM, ASSAY_TEST Inhibition of Bacterial Growth, detection method Resazurin, Fluorescence (ex560/em590), MEDIA CAMHB, plate type 384well, CORNING #3640, time 18 hr.

The test system of another test is Acinetobacter baumannii. The test can be described thus: Antibacterial activity against Acinetobacter baumannii ATCC 19606 (CO-ADD:GN_034); MIC in CAMBH media using NBS plates, by Resazurin F(560/590). The test is classed as functional. As to conditions: Concentration 20 uM, ASSAY_TEST Inhibition of Bacterial Growth, detection method Resazurin, Fluorescence (ex560/em590), MEDIA CAMHB, plate type 384well, CORNING #3640, time 18 hr. For orientation: Resazurin is reduced to fluorescent resorufin, in cell work by metabolically active cells.

A further test concerns Escherichia coli. The test can be described thus: Antibacterial activity against Escherichia coli ATCC 25922 (CO-ADD:GN_001); MIC in CAMBH media using NBS plates, by Resazurin F(560/590). The test is classed as functional. As to conditions: Concentration 20 uM, ASSAY_TEST Inhibition of Bacterial Growth, detection method Resazurin, Fluorescence (ex560/em590), MEDIA CAMHB, plate type 384well, CORNING #3640, time 18 hr.

A further test concerns Klebsiella pneumoniae. As to conditions: Concentration 20 uM; ASSAY_TEST Inhibition of Bacterial Growth; detection method Absorption (OD600); MEDIA CAMHB; plate type 384well; NBS; CORNING #3640; time 18 hr.
The subject of the next test is Candida albicans. The note with it: 20 µM.
For a further test, the system named is Cryptococcus neoformans. The note with it: Concentration 20 uM; ASSAY_TEST Inhibition of Fungal Growth; detection method Resazurin; Absorption (OD600-OD570); plate type 384well; NBS; CORNING #3640.

For part of these data: Results with a measured potency or affinity are listed apart.

`O=C1CCCN1CC#CCN1CCCC1` [OXOTREMORINE]: the Inhibition is -8.85% in the test with Staphylococcus aureus; 7.42% in the test on Acinetobacter baumannii; 9.1% in the test on Escherichia coli; 1.39% with Klebsiella pneumoniae; 0.18% in the test with Candida albicans; -12.14% in the test on Cryptococcus neoformans.
With `Nc1nc(N)c2cnnn2n1`, the Inhibition with Staphylococcus aureus was -6.46%; with Acinetobacter baumannii, -8.05%; in the test on Escherichia coli it was -17.28%; with Klebsiella pneumoniae, 8.25%; in the test on Candida albicans it was 5.35%; with Cryptococcus neoformans, 23.1%.
Consider `CC1CC(C)OP(=O)(OCCC#N)O1` (centres undefined), for which the Inhibition in the test with Staphylococcus aureus is 11.79%; with Acinetobacter baumannii, -12.84%; in the test on Escherichia coli, 9.51%; in the test on Klebsiella pneumoniae, 9.69%; in the test with Candida albicans, -4.51%; in the test on Cryptococcus neoformans it was -8.12%.
With `O=C1CN=C(c2ccc[nH]2)c2cc(Cl)ccc2N1`, the Inhibition with Staphylococcus aureus is 5.67%; with Acinetobacter baumannii, 14.08%; with Escherichia coli, -2.95%; in the test with Klebsiella pneumoniae, 17.48%; with Candida albicans, 0.21%; in the test on Cryptococcus neoformans, -5.64%.
Take `COc1ccc2c(c1O)[C@]13CCN(C)[C@H](C2)[C@@H]1CCC(=O)C3`: the Inhibition in the test with Staphylococcus aureus was -1.15%; in the test with Acinetobacter baumannii, -13.17%; in the test on Escherichia coli, 7.37%; in the test on Klebsiella pneumoniae, 14.9%; in the test on Candida albicans it was 0.05%; with Cryptococcus neoformans, -12.71%.
Turning to `CCN1CC2C3CCC(C)(O3)C2C1` (centres undefined), the Inhibition in the test on Staphylococcus aureus was 2.81%; in the test with Acinetobacter baumannii it was -6.99%; with Escherichia coli, 12.74%; with Klebsiella pneumoniae it was 12.11%; in the test on Candida albicans, 0.39%; in the test on Cryptococcus neoformans, -3.82%.
For `O=C(O)CN1C(=O)CN=C(c2ccccn2)c2cc(Cl)ccc21`, the Inhibition was 15.35% in the test on Staphylococcus aureus; 8.33% in the test with Acinetobacter baumannii; -0.79% in the test on Escherichia coli; 10.65% in the test on Klebsiella pneumoniae; 1.18% with Candida albicans; 0% in the test with Cryptococcus neoformans.
Consider `CCc1cc2c(cc1-c1csc(CC(=N)NO)n1)C(C)(C)CCC2(C)C`, for which the Inhibition in the test with Staphylococcus aureus is 9.42%; in the test on Acinetobacter baumannii, 7.35%; in the test on Escherichia coli, -22.59%; in the test on Klebsiella pneumoniae it was 1.69%; in the test on Candida albicans it was 7.1%; with Cryptococcus neoformans it was 24.54%.
On to `COc1cc(C=C2C(=O)NC(=O)NC2=O)ccc1O`, for which the Inhibition was 11.9% with Staphylococcus aureus; 5.89% with Acinetobacter baumannii; 0.28% in the test on Escherichia coli; 15.76% in the test on Klebsiella pneumoniae; 1.49% in the test with Candida albicans; -7.52% with Cryptococcus neoformans.
In the case of `O=S(=O)(F)c1ccc2nc(-c3cccc(Sc4ccccc4)c3)cc(Cl)c2c1`, the Inhibition was 0.33% with Staphylococcus aureus; -14.47% with Acinetobacter baumannii; 10.15% with Escherichia coli; 9.08% in the test on Klebsiella pneumoniae; 7.93% with Candida albicans; -2.04% in the test with Cryptococcus neoformans.
Consider `N#CC(C#N)=Cc1ccc(C=C(C#N)C#N)cc1`, for which the Inhibition in the test with Staphylococcus aureus was -4.05%; in the test on Acinetobacter baumannii, -13.9%; in the test on Escherichia coli, 2.09%; with Klebsiella pneumoniae it was 11.67%; in the test with Candida albicans, 36.5%; in the test with Cryptococcus neoformans, -3.4%.
On to `CC1(C)NC(=S)C(C)(C)N1N=O`, for which the Inhibition in the test with Staphylococcus aureus is 8.42%; with Acinetobacter baumannii, -13.11%; in the test on Escherichia coli, 8.85%; with Klebsiella pneumoniae, 8.33%; in the test on Candida albicans, 5.47%; with Cryptococcus neoformans it was -2.68%.
As to `CC(C)OC1CCCC(O)C1CC(=O)O` (centres undefined), the Inhibition with Staphylococcus aureus was 1.66%; with Acinetobacter baumannii it was -13.22%; in the test on Escherichia coli it was 6.88%; with Klebsiella pneumoniae, -1.53%; with Candida albicans, -0.2%; in the test with Cryptococcus neoformans, -7.06%.
With `CCOP(=O)(OCC)/C(C#N)=C/c1ccc(-c2ccc(F)cc2F)o1`, the Inhibition in the test on Staphylococcus aureus is 7.13%; with Acinetobacter baumannii, -5.44%; in the test on Escherichia coli it was 9.56%; in the test on Klebsiella pneumoniae it was 5.2%; in the test with Candida albicans it was 10.3%; in the test on Cryptococcus neoformans, -6.44%.
On to `NC=C1C(=O)N(c2ccccc2)C(=O)N(c2ccccc2)C1=O`, for which the Inhibition is -9.39% in the test with Staphylococcus aureus; 5.08% in the test on Acinetobacter baumannii; 6.01% in the test with Escherichia coli; 10.61% in the test with Klebsiella pneumoniae; 0.46% in the test on Candida albicans; -6.24% in the test with Cryptococcus neoformans.
Consider `C=C1C/C(=C/C)C(=O)O[C@@H]2CCN3CC=C(COC(=O)[C@]1(C)O)[C@H]23` [SENECIPHYLLINE], for which the Inhibition in the test on Staphylococcus aureus is 11.97%; in the test with Acinetobacter baumannii, -14.61%; in the test with Escherichia coli, -0.27%; with Klebsiella pneumoniae, 22.67%; in the test with Candida albicans, -1.29%; with Cryptococcus neoformans, -12.96%.
As for `CN1CCc2cc3c(cc2C1)OCO3`, the Inhibition is -5.07% with Staphylococcus aureus; -14.77% in the test on Acinetobacter baumannii; 11.12% in the test with Escherichia coli; 3.04% in the test with Klebsiella pneumoniae; 1.35% in the test on Candida albicans; -8.47% with Cryptococcus neoformans.
With `CN1C(=O)CC[C@@]2(C)C1=CC[C@@H]1[C@@H]2CC[C@@]2(C)[C@H]1CC[C@]2(C)O`, the Inhibition in the test with Staphylococcus aureus was 8.7%; in the test on Acinetobacter baumannii it was -5.24%; in the test on Escherichia coli, 22.22%; in the test with Klebsiella pneumoniae it was 11.27%; in the test with Candida albicans, -0.13%; in the test on Cryptococcus neoformans, -18.95%.
As to `CC(=O)Nc1ccc([As](=O)(O)c2ccc([N+](=O)[O-])cc2)cc1`, the Inhibition in the test on Staphylococcus aureus was 12.11%; in the test with Acinetobacter baumannii, 8.34%; with Escherichia coli it was -3.43%; in the test on Klebsiella pneumoniae it was 10.87%; in the test with Candida albicans, -1.88%; in the test with Cryptococcus neoformans, 0.38%.
As for `Cc1ccc(N2C(=O)C(=CN)C(=O)N(c3ccc(C)cc3)C2=O)cc1`, the Inhibition in the test with Staphylococcus aureus is 17.58%; with Acinetobacter baumannii, 4.93%; with Escherichia coli, 4.14%; with Klebsiella pneumoniae, 11.65%; in the test with Candida albicans it was -1.3%; in the test with Cryptococcus neoformans, -7.68%.
In the case of `CC(C)(C)c1cc(C=C(C#N)C#N)cc(C(C)(C)C)c1O` [TYRPHOSTIN A9], the Inhibition with Staphylococcus aureus is -5.13%; with Acinetobacter baumannii it was -9.85%; with Escherichia coli, 13.03%; in the test with Klebsiella pneumoniae it was 23.47%; in the test with Candida albicans it was 14.2%; in the test with Cryptococcus neoformans, 6.62%.
Regarding `CCCCOP(=O)(OCCCC)C1(C)CC(=O)CC(C)(C)C1` (centres undefined), the Inhibition in the test on Staphylococcus aureus was 5.73%; with Acinetobacter baumannii, -6.49%; in the test on Escherichia coli it was -5.15%; with Klebsiella pneumoniae, 23.67%; in the test with Candida albicans it was 1.05%; in the test on Cryptococcus neoformans, -15.51%.
In the case of `O=C1/C(=C\c2ccccc2)C2OCC=C3CN4CCC56c7ccccc7N1C5C2C3CC46` (centres undefined), the Inhibition with Staphylococcus aureus is 33.46%; in the test on Acinetobacter baumannii it was -0.22%; in the test with Escherichia coli, 16.65%; with Klebsiella pneumoniae, 12.64%; in the test with Candida albicans, -0.43%; in the test with Cryptococcus neoformans, -4.36%.
For the compound `CN1C2c3ccccc3C3C4c5ccccc5C(C31)C(C2[N+](=O)[O-])N4C` (centres undefined), the Inhibition with Staphylococcus aureus was 16.96%; in the test on Acinetobacter baumannii it was 4.34%; in the test with Escherichia coli, 9.05%; with Klebsiella pneumoniae, 7.01%; with Candida albicans, 2.24%; in the test with Cryptococcus neoformans it was -16.47%.
